Data on 88 compounds can be found in publication PMC4336329 (PLoS ONE, 2015).

Among all 310,000 compounds or so, about 14,000 (4.5%) showed an effect of 50% or more. The effect is printed as a negative number. This is one part of a sample in which strong results are shown more often than they occur.
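Further: peak tail current of the secondary pulse compared with the same well before compound.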

Chain of human ether-à-go-go-related gene (hERG) potassium channel (Q12809 whole entry, looked up): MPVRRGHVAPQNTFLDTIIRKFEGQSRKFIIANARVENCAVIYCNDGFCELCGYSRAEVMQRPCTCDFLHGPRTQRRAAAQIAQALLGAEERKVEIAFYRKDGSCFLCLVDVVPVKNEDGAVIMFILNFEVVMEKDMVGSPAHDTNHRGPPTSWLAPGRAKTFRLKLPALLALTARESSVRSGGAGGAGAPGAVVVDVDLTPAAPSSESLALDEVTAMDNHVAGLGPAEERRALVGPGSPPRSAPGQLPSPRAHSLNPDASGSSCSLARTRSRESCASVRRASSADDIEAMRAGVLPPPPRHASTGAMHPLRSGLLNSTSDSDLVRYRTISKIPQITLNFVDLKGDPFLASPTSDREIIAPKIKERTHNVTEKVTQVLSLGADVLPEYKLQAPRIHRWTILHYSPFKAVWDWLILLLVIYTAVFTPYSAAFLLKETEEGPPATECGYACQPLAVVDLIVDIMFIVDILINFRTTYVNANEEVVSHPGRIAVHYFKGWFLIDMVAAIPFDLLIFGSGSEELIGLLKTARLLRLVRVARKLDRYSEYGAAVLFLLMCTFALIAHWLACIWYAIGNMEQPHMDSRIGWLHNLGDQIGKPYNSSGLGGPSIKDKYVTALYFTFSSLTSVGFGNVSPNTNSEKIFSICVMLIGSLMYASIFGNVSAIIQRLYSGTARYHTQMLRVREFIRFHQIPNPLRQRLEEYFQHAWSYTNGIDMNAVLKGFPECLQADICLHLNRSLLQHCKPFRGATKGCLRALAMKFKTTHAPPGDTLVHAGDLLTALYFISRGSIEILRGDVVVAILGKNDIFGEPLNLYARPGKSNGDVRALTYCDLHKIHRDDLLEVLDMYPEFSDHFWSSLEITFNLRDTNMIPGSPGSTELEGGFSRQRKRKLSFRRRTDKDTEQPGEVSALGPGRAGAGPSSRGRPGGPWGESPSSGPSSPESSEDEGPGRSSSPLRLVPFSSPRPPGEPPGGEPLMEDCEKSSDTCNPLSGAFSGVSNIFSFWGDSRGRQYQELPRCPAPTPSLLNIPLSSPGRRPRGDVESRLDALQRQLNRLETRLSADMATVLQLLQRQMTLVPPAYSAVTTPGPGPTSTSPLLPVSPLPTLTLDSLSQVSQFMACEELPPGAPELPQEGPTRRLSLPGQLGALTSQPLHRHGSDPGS

The experiment addresses human ether-à-go-go-related gene (hERG) potassium channel (human, UniProt Q12809). Briefly: primary screen, population patch clamp on CHO cells stably expressing hERG; higher = less effect of the substance.
`COc1ccc2nc(/C=N/NC(=O)[C@H](C)NC(=O)OC(C)(C)C)ccc2c1`: the “hERG current change (%, negative = inhibition) at 10uM” value was -7.25%. Under `Cn1c(SCC(=O)N2CCOCC2)nc2c(c1=O)SCC2` stands 15.8%; under `CC(C)NC(=O)N1CCN(c2ccncc2S(=O)(=O)N2CCCCC2)CC1`, 5.19%. Then `Cn1cc(C(=O)OCC(=O)NC2CCCC2)c2ccccc21`, with 7.9%; and `COc1ccc(C(=O)C2CCCN(Cc3ccc(C#CCCO)cc3)C2)cc1F` (stereo not shown), with -45.3%; and `OC[C@@H]1CCCN1Cc1cn(-c2ccccc2)nc1-c1ccc2c(c1)OCO2`, with -24.2%. Then `COC(=O)c1sccc1NC(=O)Nc1cc(OC)ccc1OC`, with -57.4%; and `COC(=O)C1=C(c2ccc(OC(F)(F)F)cc2)C[C@@H]2CC[C@H]1N2C(=O)NCCNC(C)=O`, with 2.65%.

As for `CCN(CC)CCN(C(=O)c1ccc2c(c1)OCCO2)c1nc2ccc(C)cc2s1.Cl`, the “hERG current change (%, negative = inhibition) at 10uM” value was -71.2%. Under `O=C(NCCC1=CCCCC1)c1cccc2c1C(=O)N(C1CCCCC1)C2` stands 9.87%. For `C=CCn1c(NC(=O)c2ccc(C)cc2)nc2ccccc21`, the “hERG current change (%, negative = inhibition) at 10uM” value is on record as 6.35%.

Regarding `COc1ccccc1N1CCN(CC(O)COc2ccc3c(c2)CCC3)CC1.Cl` (stereo not shown), the “hERG current change (%, negative = inhibition) at 10uM” value is reported as -74.2%.

Turning to `CCC1(C)Cc2nc3[nH]c(=S)n(-c4ccccc4)c(=O)c3cc2CO1` (stereo not shown), the “hERG current change (%, negative = inhibition) at 10uM” value is given as 17.6%.

On to `CCCCn1nnc(NC(=O)c2ccc(-c3ccccc3[N+](=O)[O-])o2)n1`, for which the “hERG current change (%, negative = inhibition) at 10uM” value was -14.2%.

As for `CCOC(=O)CNC(=O)CSc1nnc(-c2ccco2)n1Cc1ccco1`, the “hERG current change (%, negative = inhibition) at 10uM” value was 10.4%. Then `CCc1nnc(NC(=O)CSc2nnc(CNc3cccc(C)c3)n2-c2ccccc2)s1`, with 3.35%. Then `O=C(C1=C[C@H](C2CC2)C[C@H](OCc2ccc(CO)cc2)O1)N1CCN(Cc2ccc3c(c2)OCO3)CC1`, with -57.8%; and `COc1nnc(-c2ccc(N3CCOCC3)c(NC(=O)C3CCCCC3)c2)c2ccccc12`, with -37.3%. Under `COc1ccccc1C1(CCNS(=O)(=O)c2ccc(C)cc2)CCOC(C(C)C)C1` (stereo not shown) stands 4.49%; under `O=C(NCCN1CCCCC1)c1ccc(Oc2cc(Cl)cc(Cl)c2)o1`, -54.8%; under `CC(=O)N1CCC(c2c[nH]c3ccccc23)CC1`, 5.87%.

As to `C[n+]1c2n(c3ccccc31)N=C(c1ccc(-c3ccccc3)cc1)CS2.[Br-]`, the “hERG current change (%, negative = inhibition) at 10uM” value is recorded as -79.7%. Then `O=C(NCCc1c[nH]c2ccccc12)C1CCN(S(=O)(=O)c2ccccc2)CC1`, with -17.1%. Under `Cl.NC(=NCc1ccccc1)c1cccc([N+](=O)[O-])c1` stands -20%. In the case of `COc1cccc(CCN2CCC(CNS(=O)(=O)c3cc(-c4cc(C)no4)ccc3C)CC2)c1`, the “hERG current change (%, negative = inhibition) at 10uM” value is listed as -77.2%.

As for `CCc1sc(C(=O)N2CCC3(CC2)OCCO3)cc1Br`, the “hERG current change (%, negative = inhibition) at 10uM” value is given as -7.08%. Then `CN(C)C(CNC(=O)c1cc(S(=O)(=O)N(C)c2ccccc2)ccc1Cl)c1ccccc1` (stereo not shown), with -39.6%; and `Cn1cc(C(c2ccccn2)c2cn(C)c3ccccc23)c2ccccc21`, with 8.3%.

`Cc1ccc2c(c1)C1CN(C)CCC1N2C(=S)NC(=O)c1ccc(Cl)cc1Cl` (stereo not shown): the “hERG current change (%, negative = inhibition) at 10uM” value is given as -71%. Under `CSc1ccc(CNC(=O)c2ccc(NC(=O)C3=CSCCO3)cc2)cc1` stands 28.4%; under `Cc1occc1C(=O)N1CCN(c2ccc(Cl)cc2)CC1`, -4.41%. Then `COc1ccccc1-n1cc(CN2CCCC(CO)(Cc3cccc(Cl)c3)C2)cn1` (stereo not shown), with -49.5%; and `O=C(c1cccs1)N(Cc1cccc(F)c1)C1CCS(=O)(=O)C1` (stereo not shown), with -14.9%; and `O=C(CNC(=O)c1ccccc1)NCC(O)c1ccc([N+](=O)[O-])cc1` (stereo not shown), with 10.7%. Regarding `Cc1cc(N2CCC(C(=O)NC3CCCCC3)CC2)nc(-c2ccccc2)n1`, the “hERG current change (%, negative = inhibition) at 10uM” value is -49.6%. Then `CC(C)(C)OC(=O)N1CCCN(C(=O)Nc2cccc(Cl)c2)CC1`, with -4.88%; and `CCOc1ccc(NC(=O)CN(C)C(=O)c2cc(S(=O)(=O)N(C)C)ccc2N2CCCC2)cc1OCC`, with 6.11%; and `Cc1ccc(OCC(=O)Nc2ccc(N3CCN(C(=O)c4ccco4)CC3)cc2)cc1`, with -56.1%. Regarding `C=CCn1c(SCc2ccc(OC)cc2)nnc1-c1cccnc1`, the “hERG current change (%, negative = inhibition) at 10uM” value was -26.9%.

In the case of `Cc1noc(C)c1NC(=O)N1CCN(Cc2ccccc2)CC1`, the “hERG current change (%, negative = inhibition) at 10uM” value amounted to 8.04%. For `CCn1c(C)c(C(=O)O)c2cc(OC)ccc21`, the “hERG current change (%, negative = inhibition) at 10uM” value is 6.41%. In the case of `COC(=O)CSc1nnc(COc2cccc3ccccc23)o1`, the “hERG current change (%, negative = inhibition) at 10uM” value was 13.6%. Then `Cc1cccc(OCC(=O)Nc2ccc3c(c2)nc(CN2CCCCC2)n3C)c1.Cl`, with -25.3%.

Turning to `OCCCc1nc2n(n1)C(c1ccccc1)C=C(c1ccccc1)N2` (stereo not shown), the “hERG current change (%, negative = inhibition) at 10uM” value was -17.3%. Regarding `CCOc1ccc(C2=Nn3c(nnc3-c3ccco3)SC2)cc1`, the “hERG current change (%, negative = inhibition) at 10uM” value is reported as -10.7%. Under `CCOC(=O)C1=C(C)N=c2s/c(=C\c3ccc(OCC(=O)O)cc3)c(=O)n2C1c1ccccc1OC` (stereo not shown) stands 12.8%; under `S=C(Nc1ccccc1Oc1ccccc1)NC1CCCC1`, -0.79%. Then `C/C(Cn1cnc([N+](=O)[O-])n1)=N\NC(=O)c1ccccc1O`, with 8.06%; and `Cc1cc(C)nc(Sc2nc(C)nc3c2oc2ccccc23)n1`, with -1.57%.

With `COc1ccccc1NC(=O)CSc1nc2c(sc3ccccc32)c(=O)n1CCN(C)C.Cl`, the “hERG current change (%, negative = inhibition) at 10uM” value was 11.5%. Then `Cc1n[nH]c(C)c1CCN.Cl`, with 12.9%; and `Cc1ccc(OCCC(=O)OCC(=O)c2c(N)n(C)c(=O)n(C)c2=O)cc1`, with -58.3%. For the compound `O=C(CCCCCN1C(=O)c2cccc3cccc(c23)C1=O)NCc1ccco1`, the “hERG current change (%, negative = inhibition) at 10uM” value is on record as 13.2%. Under `CCc1cccc(C)c1NC(=O)CSc1nc(-c2ccccc2F)nc2nc[nH]c12` stands 3.31%; under `Cc1ccc(NC(=O)CCC(=O)Nc2ccc(C)cc2)cc1`, 12.2%; under `O=C(NCCN1CCOCC1)c1sc2cc(Cl)ccc2c1Cl`, -10.3%. Then `CCOc1ccccc1CN1CCN(CCCc2ccccc2)CC1CCO` (stereo not shown), with -64.9%; and `COc1ccc(-n2cnc3cc(NCc4ccco4)ccc32)cc1`, with -67.3%; and `COc1ccc(C)cc1NC(=O)C(NCC1CCCO1)c1ccccc1` (stereo not shown), with -51.4%. Then `COc1ccc(C(=O)C2CCCN(Cc3ccon3)C2)cc1OC` (stereo not shown), with 11.2%. As for `Cc1nc(C(C)NC(=O)CCc2nnc(-c3ccsc3)o2)cs1` (stereo not shown), the “hERG current change (%, negative = inhibition) at 10uM” value is given as 15.8%. Then `CCOc1ccc(-n2c(COc3ccccc3)nnc2SCC(N)=O)cc1`, with -13.8%. Then `CC(C)(C)OC(=O)NC(Cc1ccccc1)C(=O)O` (stereo not shown), with -50.5%; and `O=C(Nc1cccnc1)c1cc(-c2ccc(Br)cc2)nc2ccccc12`, with -2.53%; and `Cc1ccc(C(=O)N/C(=C\c2ccc(-c3ccc([N+](=O)[O-])cc3)o2)C(=O)NC2CCS(=O)(=O)C2)cc1` (stereo not shown), with -28.2%. With `CCOc1ccc(Cl)cc1CNCCc1ccc(F)cc1.Cl`, the “hERG current change (%, negative = inhibition) at 10uM” value is reported as -48%. In the case of `CCCn1c(N2CCC(Cc3ccccc3)CC2)nc2c1c(=O)[nH]c(=O)n2C`, the “hERG current change (%, negative = inhibition) at 10uM” value is on record as -51.2%. Under `Cc1ccc(C(=O)Nc2ccc3cn[nH]c3c2)cc1S(=O)(=O)N1CCOCC1` stands -8.78%; under `CCC(NC(=O)Nc1ncccc1C)(C(F)(F)F)C(F)(F)F`, -3.33%; under `CC(C)CN(C(=O)CCC(=O)OCc1ccc(Cl)cc1Cl)c1c(N)n(CC(C)C)c(=O)[nH]c1=O`, -47.3%. Then `COC(=O)c1cc(S(=O)(=O)NCC2CCN(Cc3ccc(C)cc3)CC2)c[nH]1`, with -73.8%; and `COc1ccc(-n2nc(C(=O)NCC(=O)N(C)Cc3ccccc3)c3ccccc3c2=O)cc1`, with -8.21%. Under `Cc1cccc(CN2CCCC(C(=O)c3ccc(C(F)(F)F)cc3)C2)n1` (stereo not shown) stands -68.2%; under `CC(=O)Nc1ccc(N2C(=O)CSC2c2cccc([N+](=O)[O-])c2)cc1` (stereo not shown), 15.6%; under `CNS(=O)(=O)c1cc(OC)ccc1OC`, 13.2%.

As for `CC(=O)c1cccc(NC(=O)COC(=O)c2ccccc2C)c1`, the “hERG current change (%, negative = inhibition) at 10uM” value was found to be -14.4%. Under `COc1ccccc1C(CNC(=O)CNC(=O)c1ccc(Cl)c(Cl)c1)N1CCCC1` (stereo not shown) stands -32.9%; under `Fc1ccc(-[n+]2nc(Nc3ccccc3)sc2-c2cccc(Cl)c2Cl)cc1.[Cl-]`, 8%. Turning to `CC(C)Oc1ccc(C(=O)NCC(=O)OCC(=O)N(C)Cc2cccs2)cc1`, the “hERG current change (%, negative = inhibition) at 10uM” value is -15.9%. Take `O=C(N/N=C\c1ccc(Cl)s1)c1cccs1`: the “hERG current change (%, negative = inhibition) at 10uM” value turned out to be 23.2%. Under `O.O=C1NC2(O)C(=O)c3ccccc3C2(O)N1` (stereo not shown) stands 11%; under `COc1ccc(Cl)c(NCCC(=O)O)c1`, 15.5%; under `Br.O=C(CN1C2=NCCN2c2ccccc21)c1cccs1`, -31.3%.

`O=C(NCc1ccncc1)Nc1cc(Cl)ccc1Cl`: the “hERG current change (%, negative = inhibition) at 10uM” value was found to be -8.6%. Then `Cc1cc2nnc(SCC(=O)Nc3cc(S(=O)(=O)N4CCOCC4)ccc3Cl)n2c2ccccc12`, with -20.5%; and `Cn1c(=O)c2c(=O)cc(NNC(=O)C(C)(C)C)[nH]c2n(C)c1=O`, with 0.349%; and `c1ccc(-n2cc(CN3CCCC(CN4CCCC4)C3)c(-c3ccc4c(c3)OCO4)n2)cc1` (stereo not shown), with -29.2%. Under `COc1cccc(-n2cnc3c(sc4nc(N5CCOCC5)c5c(c43)CCCC5)c2=O)c1` stands 5.92%.
